Rin1 Abl inh: inhibitors of Rin1-Abl protein binding, primary screen, biochemical, TR-FRET. Tyrosine-protein kinase ABL1 (Homo sapiens) + Ras and Rab interactor 1 (Homo sapiens), …. inhibition, % at 7.35 µM. hit rate 0.4% among 360,000. AID 588664, 2011; in the data active means inhibition above about 5%, passing the limit was not always enough
TPT1 inh: Candida albicans TPT1 enzyme inhibitors, primary screen, biochemical, fluorescence polarization | recombinant caTPT1, FP RNA substrate dephosphorylation | inhibition, % at 5 µM | hit rate 0.81% among 300,000 | AID 1962, 2009;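 active means inhibition above the mean of all tested compounds plus 3 SD, set per screening campaign, cut at about 24% in these data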;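 further: plate controls were DMSO alone for no effect and ferristatin control at 100 nM for full effect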
Calb FLC: C. albicans growth inhibition with fluconazole, primary screen, CaCi-2 strain, Alamar Blue fluorescence; C. albicans CaCi-2 (fluconazole-resistant clinical isolate) + fluconazole, 48 h; growth inhibition, % (no concentration beside the values); hit rate 0.57% among 300,000;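 active means growth inhibition above about 58% in most replicates, limit read from the data, passing the limit was not always enough; inconclusive means exactly half the replicates above a set limit; inactive means most replicates below a set limit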;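 further: all wells also contain fluconazole at 8 µg/ml as a sub-toxic cotreatment; 0% = median of DMSO wells and 100% = median of geldanamycin control wells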
Rpn11 inh: Rpn11 (PSMD14) deubiquitinase inhibitors, primary screen, biochemical, fluorescence polarization, uHTS. 26S proteasome non-ATPase regulatory subunit 14 (Homo sapiens), O00487. human 26S proteasome, Ub4-pepOG fluorescence polarization; 20S core pre-blocked with epoxomicin. inhibition, % at 20 µM. hit rate 0.59% among 360,000. AID 588493, 2011;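 active means inhibition at 20 µM, scaled to each plate's controls, above about 33%, limit read from the data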
IDE cell inh: human IDE inhibitors in live cells, primary screen, fluorescence polarization, HEK cells, FAbetaB substrate | Insulin-degrading enzyme (Homo sapiens), P14735 | hit rate 0.41% among 320,000 | inhibition, % at 5.59 µM | FAbetaB cleavage;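 active means percent inhibition above the average of all tested compounds plus 3 SD, set per screening campaign, cut at about 16% in these data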;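 further: IDE supplied by intact live HEK cells; FP after avidin binding of uncleaved biotin substrate so inhibition keeps polarization high; 0% = DMSO wells and 100% = 60 µM reference IDE inhibitor Ii1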
Target sequence (P14735 whole entry, looked up): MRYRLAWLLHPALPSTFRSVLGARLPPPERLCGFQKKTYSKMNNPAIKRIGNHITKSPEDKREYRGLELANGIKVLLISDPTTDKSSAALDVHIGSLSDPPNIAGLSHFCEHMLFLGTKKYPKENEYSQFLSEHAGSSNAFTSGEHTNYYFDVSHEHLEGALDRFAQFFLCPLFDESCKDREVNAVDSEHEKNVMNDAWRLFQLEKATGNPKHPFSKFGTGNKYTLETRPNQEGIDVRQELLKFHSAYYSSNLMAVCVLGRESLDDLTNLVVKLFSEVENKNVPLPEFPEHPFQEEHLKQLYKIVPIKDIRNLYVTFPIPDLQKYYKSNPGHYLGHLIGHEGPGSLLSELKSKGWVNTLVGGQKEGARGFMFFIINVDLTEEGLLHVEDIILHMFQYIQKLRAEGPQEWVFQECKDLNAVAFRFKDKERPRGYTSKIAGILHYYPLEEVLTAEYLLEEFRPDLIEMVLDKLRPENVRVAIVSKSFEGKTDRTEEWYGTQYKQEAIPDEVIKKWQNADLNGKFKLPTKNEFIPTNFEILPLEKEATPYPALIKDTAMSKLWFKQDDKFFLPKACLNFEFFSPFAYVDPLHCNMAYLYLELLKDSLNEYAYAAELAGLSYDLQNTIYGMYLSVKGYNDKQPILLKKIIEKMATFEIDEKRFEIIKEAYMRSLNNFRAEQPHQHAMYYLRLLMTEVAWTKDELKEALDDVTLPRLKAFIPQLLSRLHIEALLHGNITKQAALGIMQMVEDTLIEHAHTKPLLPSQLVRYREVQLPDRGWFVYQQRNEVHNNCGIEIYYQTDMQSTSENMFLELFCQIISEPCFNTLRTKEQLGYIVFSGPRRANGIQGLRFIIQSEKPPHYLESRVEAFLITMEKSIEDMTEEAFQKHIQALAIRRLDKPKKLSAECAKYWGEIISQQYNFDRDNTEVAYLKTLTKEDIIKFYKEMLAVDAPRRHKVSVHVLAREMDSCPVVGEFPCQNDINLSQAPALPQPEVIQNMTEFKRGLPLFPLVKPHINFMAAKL
IDE cell activ: human IDE activators in live cells, primary screen, fluorescence polarization, HEK cells, FAbeta-B substrate. Insulin-degrading enzyme (Homo sapiens), P14735. FAbeta-B cleavage; 0% vehicle, 100% cell-free pure enzyme wells. activation, % at 5.96 µM. hit rate 0.073% among 340,000;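 active means activation above the mean of all tested compounds plus 3 SD, set per screening campaign, cut at about 17% in these data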
caTPT1 confirm: Candida albicans TPT1 inhibitors, confirmation, biochemical, fluorescence polarization, triplicate | shares compounds with TPT1 inh | recombinant caTPT1, RNase T1 coupled | inhibition, % at 5 µM | hit rate 74% among 2,400 | AID 2149, 2009;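 active means inhibition above the primary screen limit, the mean inhibition of all tested compounds plus 3 SD, cut at about 25% in these data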
RNase T1 counter: RNase T1 inhibitors, counter-screen for TPT1 inhibitor project, biochemical, fluorescence polarization | shares compounds with TPT1 inh | inhibition, % at 5 µM | AID 2153, 2009 | RNase T1 cleavage, 1536-well | hit rate 83% among 2,400;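 active means inhibition above the solvent-only control well mean plus 3 SD, limit set per screening run, cut at about 23% in these data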;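 further: plate controls were DMSO wells with enzyme for no effect and wells without RNase T1 for full effect; inhibitors block cleavage so intact labeled substrate keeps polarization high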
An asterisk follows results filed as active; ? = inconclusive; . = no result shown. Hits are enriched below; roughly 2.3% of the tested compounds scored in any of these assays.

SMILES	Rin1 Abl inh	TPT1 inh	Calb FLC	Rpn11 inh	IDE cell inh	IDE cell activ	caTPT1 confirm	RNase T1 counter
Nc1nc2ccccc2n1S(=O)(=O)c1ccccc1	-2.6	.	.	-2.1	.	.	.	.
COc1ccc(OC)c(NC(=O)COc2ccc(S(=O)(=O)N3CCCC3)cc2)c1	4.0	-0.1	5.9	5.6	5.8	0.4	.	.
CCCCNC(=O)N1CCN(Cc2ccc(F)cc2)CC1	-2.6	-1.6	-17.8	2.6	0.5	-0.9	.	.
CCc1nc2ccc(C(=O)N3CCN(S(=O)(=O)CC)CC3)cn2c1N(CC)CCN(C)C	-1.7	.	.	-14.8	.	.	.	.
Cc1ccsc1C1NC(=O)c2c(sc3c2CCN(C)C3)N1 (configuration not stated)	-9.7	60.8*	28.5	27.1	11.9	-7.8	55.5*	65.0*
O=C(Cn1cc([N+](=O)[O-])ccc1=O)NCC1COc2ccccc2O1 (configuration not stated)	0.8	.	.	-0.9	7.7	-2.0	.	.
CCC(CC)=N/N=C/c1c(O)n(CC)c2cc(C3=NNC(=O)CC3)ccc12	-2.5	63.5*	-10.3	9.5	-2.7	-3.2	43.8*	56.3*
Cc1c(C#N)c(O)[nH]c(=O)c1N=Nc1ccc(S(N)(=O)=O)cc1	-2.6	24.5*	-6.8	6.7	4.3	3.4	13.7	26.3*
Cc1cccc2cc3c(N)c(C(=O)N4CCOCC4)sc3nc12	-5.1	0.9	28.7	13.7	-1.0	-1.8	.	.
Oc1cccc(/C=N/N2CCCCC2)c1O	1.9	-3.9	-1.2	-2.4	7.1	1.4	.	.
NC(=O)CCCn1c(C(=O)c2cc(Cl)c(N)c(Cl)c2)c2ccc([N+](=O)[O-])cc2[n+]1[O-]	-5.4	0.7	43.9	-0.7	1.7	-0.1	.	.
O=C(Nc1ccn(CCCNCc2ccccn2)c(=O)n1)OCc1ccccc1	3.9	.	.	1.8	.	-0.6	.	.
COC(=O)Cc1cc(C)cc2c(=O)cc(-c3ccoc3)oc12	-2.0	33.5*	12.7	.	7.9	.	53.0*	66.4*
Cc1cc(C)c2cc3c(N)c(C(=O)N4CCc5ccccc5C4)sc3nc2c1	1.7	26.1*	63.2	35.0	0.5	0.7	21.4	37.1*
CC(=O)C1=C(C)NC(SCC(=O)c2ccc(-c3ccccc3)cc2)=C(C#N)C1c1cccnc1 (configuration not stated)	.	29.8*	.	.	4.1	.	39.1*	49.6*
CCn1c(O)c(/C=N/N=C/c2ccccc2)c2ccc(C3=NNC(=O)CC3)cc21	-5.1	60.8*	-33.0	.	-3.2	-1.8	71.9*	84.3*
Oc1[nH]c2ccccc2c1/C=N/c1nccs1	-3.4	36.2*	-4.9	33.7	1.8	-3.3	34.6*	44.8*
CCOC(=O)c1sc2cc([N+](=O)[O-])cc(SCC(=O)OC)c2c1N	-7.2	29.2*	16.6	35.6	9.8	-8.5	34.7*	49.2*
CN(CCC#N)c1ccc(/C=C(\C#N)c2ccccn2)cc1	-6.7	24.7*	4.5	12.1	6.2	-1.1	-66.5	-51.7
COCCN(CC(=O)Nc1cccc(C)c1C)C(=O)Cc1ccsc1	6.6	.	.	-3.2	-3.3	3.3	.	.
C=CCOC(=O)C1=C(C)NC(SCC(=O)NC(=O)OCC)=C(C#N)C1c1cccnc1 (configuration not stated)	-0.3	24.7*	99.4*	8.9	3.0	-2.2	23.0	31.2*
CC1=NN(c2ccccc2)C(=O)C1C=Nc1ccc(N(C)C)cc1 (configuration not stated)	5.0	41.9*	1.4	32.7	3.1	.	66.8*	76.6*
CCOC(=O)CCCCCC(=O)Nc1ccc2c(c1)C(=O)N([C@H](C)CO)C[C@@H](C)[C@H](CN(C)Cc1ccc3c(c1)OCO3)O2	4.6	.	.	-2.1	0.2	3.7	.	.
Cc1ccc2nc3sc(C(=O)N4CCCc5ccccc54)c(N)c3cc2c1	-5.0	37.6*	?	.	-0.2	-1.5	55.7*	64.4*
CCOc1ccc(Br)cc1S(=O)(=O)Nc1nc(CN2CCOCC2)nc2sc(C)c(C)c12	-0.8	31.1*	16.1	24.5	3.9	6.6	27.2*	35.0*
SMILES	Rin1 Abl inh	TPT1 inh	Calb FLC	Rpn11 inh	IDE cell inh	IDE cell activ	caTPT1 confirm	RNase T1 counter
COc1ccc(-n2ccn(CC(=O)Nc3ccc(OC)cc3OC)c(=O)c2=O)cc1	-0.8	-2.2	-2.1	-1.0	-1.7	-0.3	.	.
CC(=O)C1=NN(c2ccccc2)C(c2ccc3c(c2)OCO3)N1c1ccccc1 (configuration not stated)	2.1	26.7*	-18.5	11.2	1.2	1.1	46.0*	59.1*
O=c1[nH]c2ccccc2nc1/C=C/c1ccc(F)cc1	-0.6	57.0*	-16.9	.	-0.4	-1.5	74.0*	82.5*
CCN1CCN(CCNC(=O)c2ccc(CS(=O)c3ccc(Br)cc3)o2)CC1 (configuration not stated)	-3.5	-1.8	47.9	-2.7	-2.5	4.4	.	.
COc1cccc(/C=N/Nc2ccc([N+](=O)[O-])cc2)c1O	-0.1	37.2*	-8.0	24.1	1.8	1.4	56.9*	68.3*
Cc1ccccc1-c1nnc2c3ccccc3c(C)nn12	0.1	0.8	8.9	4.1	3.7	3.2	.	.
CCC(OCC(O)CN1CCCCC1)c1ccccc1 (configuration not stated)	-1.7	-2.5	2.8	3.9	4.5	1.9	.	.
CCN(CC)c1ccc(NC(=O)Cn2c(C(C)NC(=O)c3ccccc3)nc3ccccc32)cc1 (configuration not stated)	-3.3	52.7*	?	-3.6	4.7	2.1	8.2	10.7
O=C(CCC1N=C2c3ccccc3N=C(SCc3cccc(Cl)c3)N2C1=O)NCc1ccco1 (configuration not stated)	-0.8	-2.1	38.8	7.1	2.2	3.9	.	.
O=C(CCc1nc2sc3c(c2c(=O)[nH]1)CCCC3)NCCc1ccc(Cl)cc1	-11.5	.	.	39.1	.	.	.	.
COc1ccc(C(=O)Cn2nnc(-c3ccccc3NC(=O)C3CCCCC3)n2)cc1	-0.7	29.6*	-5.5	16.4	3.5	6.6	43.0*	54.5*
COc1ccc(NC(=O)Nc2c(C)noc2-c2ccccc2)cc1	0.2	41.7*	4.7	0.4	-6.0	-0.5	5.5	11.2
O=C(COC(=O)Cc1cccs1)NCC(=O)Nc1ccc(F)cc1	-0.7	.	.	-1.2	0.7	0.3	.	.
Cc1ccc(NC(=O)CSc2nc(=O)n(CCCN3CCOCC3)c3c2CCCC3)c(C)c1	1.8	66.0*	13.5	-5.0	4.3	1.6	2.9	4.1
Cn1nnnc1SCc1nc2scc(-c3ccc(Cl)cc3)c2c(=O)[nH]1	0.7	28.6*	9.0	.	6.6	-0.7	49.8*	59.2*
CCCCn1nc(C(=O)N(C)Cc2nc3ccccc3c(=O)[nH]2)c2ccccc2c1=O	-0.3	.	.	-5.5	.	.	.	.

Screening results: PubChem BioAssay, several laboratories
